ELG1 genotox = genotoxicity induction in ELG1-luciferase HEK293T cells. actives 1.3% (n = 330,000). Potency, µM (highest dose often 46 µM), for the others: top-dose activity change, positive = activation, most hits filed as activators. AID 504466. HEK293T ELG1-luciferase reporter, luminescence, 16 h; further: % of control where 0% means no effect; nearly all actives have a fitted effect of over 60% in size
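HEK293T cells expressing luciferase-tagged ELG1 were treated with compound or DMSO for 16 hr at 37°C. Luciferase activity was then read after 30 min with ONE-Glo at room temperature; rising signal flags genetic stress.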
FLuc counter = firefly luciferase modulation, counter-screen for miR-21 project; P08659; purified FLuc, Km substrates, luminescence inhibition; Potency, µM (doses to about 57.5 µM), without a hit: at the top dose activity change, negative = inhibition, most hits filed as inhibitors; actives 6.9% (n = 360,000); AID 588342;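 further: plate controls were vehicle for no effect and reference inhibitor for full effect; nearly all actives have a fitted effect of over 55% in size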
Target sequence (P08659 whole entry, looked up): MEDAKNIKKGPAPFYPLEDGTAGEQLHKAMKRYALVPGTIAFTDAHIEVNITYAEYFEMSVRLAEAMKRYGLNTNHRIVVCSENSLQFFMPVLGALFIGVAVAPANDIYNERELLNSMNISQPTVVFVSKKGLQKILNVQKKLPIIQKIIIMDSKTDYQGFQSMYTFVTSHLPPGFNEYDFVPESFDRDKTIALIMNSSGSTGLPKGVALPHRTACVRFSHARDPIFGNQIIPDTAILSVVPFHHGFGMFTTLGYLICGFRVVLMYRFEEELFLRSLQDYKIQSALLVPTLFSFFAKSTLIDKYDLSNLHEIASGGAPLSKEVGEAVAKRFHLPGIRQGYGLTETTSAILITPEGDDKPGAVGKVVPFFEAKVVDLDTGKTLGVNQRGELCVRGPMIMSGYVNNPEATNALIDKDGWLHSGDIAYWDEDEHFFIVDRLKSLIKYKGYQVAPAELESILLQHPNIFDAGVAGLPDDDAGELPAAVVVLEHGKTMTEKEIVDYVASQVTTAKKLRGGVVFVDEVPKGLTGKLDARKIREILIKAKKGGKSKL
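Purified P. pyralis luciferase, 10 nM final, with Km-level 10 uM D-luciferin and 10 uM ATP in 50 mM Tris acetate pH 7.5, 10 mM Mg acetate, 0.01% Tween-20, 0.05% BSA; 6-point qHTS titration about 60 µM downward; luminescence read.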
NPC1 prom act = activators of NPC1 promoter | Potency, µM (doses to about 9.22 µM), without a hit: top-dose activation, usual class: activators | actives 2.4% (n = 320,000) | Huh7 NPC1 promoter luciferase reporter, 24 h; further: % of control where 0% means no effect; nearly all actives have a fitted effect of over 60% in size
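Quantitative HTS used a cell-based reporter: Huh7 cells stably bearing the NPC1 promoter upstream of luciferase were treated with compounds for 24 h, and promoter activation was read as luminescence.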
ELG1 repair inh = ELG1-dependent DNA repair inhibition; HEK293T ELG1-luciferase reporter, luminescence, 16 h; DNA damage induced by 5-fluorouridine; Potency, µM (titrated, usually from 46.1 µM), for inactives: top-dose activity change, negative = inhibition, actives largely listed as inhibitors; actives 2.3% (n = 330,000); AID 504467; further: on the % scale 0 is the no-effect control and ±100 the full control effect; nearly all actives have a fitted effect of over 55% in size
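5-Fluorouridine DNA damage + compound/DMSO, 2,000 cells/well, 16 h, 37 °C/5% CO2. ONE-Glo, 30 min RT, luminescence. Readout = decrease in reporter signal.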
Rab9 prom act = activators of Rab9 promoter. AID 485297. Huh7 Rab9 promoter-luciferase reporter, luminescence, 24 h. Potency, µM (top dose mostly 9.22 µM), for inactives: at the top dose activation, negative = inhibition, hits mostly activators. actives 2.8% (n = 320,000); further: % of control where 0% means no effect; nearly all actives have a fitted effect of over 60% in size
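Cells were plated at 1500 per well in reduced-serum medium with 10% FBS and left 2 h. Compound in DMSO was then added for 24 h at 37 °C. Reporter signal was read by luminescence after 10 min with luciferase detection reagent.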
SMN2 splice up = increases expression of the SMN2 splice variant; HEK293 SMN2-luciferase splicing reporter, luminescence, 30-36 h; Potency, µM (series often up to 46.1 µM), for the others: top-dose activity change, positive = activation, actives largely listed as activators; actives 2.8% (n = 210,000); further: % of control where 0% means no effect; nearly all actives have a fitted effect of over 55% in size
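HEK293 cells carry an SMN2 […]–luciferase reporter in which exon 7 inclusion puts luciferase in frame. Cells were plated 10-12 h before compound addition, then incubated 30-36 h at 37C. ONE-Glo luminescence was read; sodium butyrate at 4.5 mM final served as control.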
* hit, by the source's call; ? = inconclusive; . = no result shown; [ ] = remark or other dose. Sampled rows, rich in hits. Any-hit rate of the full collection: about 9.2%. The call rests on the fitted dose curve; in most records, active means well fitted curve in the direction sought with a large enough effect; inconclusive means small, poorly fitted or top-dose-only effect, or another doubt; inactive means no such curve, though single readings can be large; an effect the other way counts as inactive or inconclusive. Potency means the concentration at half of the fitted maximal effect.

SMILES	ELG1 genotox	FLuc counter	NPC1 prom act	ELG1 repair inh	Rab9 prom act	SMN2 splice up
N#C/C(=C\c1c(N(Cc2ccccc2)Cc2ccccc2)nc2ccccn2c1=O)C(N)=O	-1%	0%	2%	16µM*	-3%	-10%
O=C(COC(=O)/C=C/c1cn(-c2ccccc2)nc1-c1ccc2c(c1)OCCO2)NC1CCS(=O)(=O)C1 (centres undefined)	-14%	-16%	-6%	18µM*	0%	.
O=C1N(c2ccccc2)C[C@@H]2C[C@@H](c3cccs3)N3CCC[C@@]123	-7%	-5%	-23%	?	-32%	22µM*
Cc1ccccc1N(C(=O)c1snc(C(N)=O)c1N)C(C(=O)NCc1ccccc1)c1ccc(O)cc1 (centres undefined)	-15%	0%	0%	?	0%	.
COc1cccc2cc(C(=O)OCC(=O)NCc3ccc4c(c3)OCO4)c(=O)oc12	?	11µM*	-2%	?	2%	.
CN(CC(O)CON=C1c2ccccc2-c2ccccc21)S(=O)(=O)c1ccc(Br)cc1 (centres undefined)	-12%	-3%	0%	21µM*	0%	-15%
CCN(CC)c1ccc2cc(-c3nc(-c4cc(OC)c(OC)c(OC)c4)no3)c(=O)oc2c1	.	-6%	.	.	.	.
CCOc1ccc(/C=C(\C#N)C(=O)Nc2cccnc2)cc1	1%	0%	0%	-5%	-2%	-2%
Cc1ccccc1NC(=O)Nc1ccc(C(F)(F)F)cc1	1%	2.4µM*	23%	?	2.2µM*	.
CCC(C)[C@H](NC(=O)N1CC(=O)Nc2ccccc21)C(=O)N[C@H](C(=O)O)c1ccccc1 (some centres undefined)	3%	0%	-6%	?	-5%	.
CCn1c2c(c(=N)c3ccccc31)CCC2	-10%	0%	-23%	21µM*	-35%	.
O=C(COc1ccc(Br)cc1)NCCCNC(=O)c1ccncc1	4%	3%	-3%	13%	0%	.
O=C(Nc1ccc(N2CCCC2=O)cc1)c1cccc(F)c1	2.9µM*	5.4µM*	1.6µM*	?	3.2µM*	7.1µM*
O=[N+]([O-])c1ccc(/C=N/Nc2nc(N3CCOCC3)nc(N3CCOCC3)n2)cc1	-6%	1%	-3%	?	-5%	3%
O=S(=O)(N/N=C1\CC(c2ccccc2)Oc2ccccc21)c1ccccc1 (centres undefined)	-6%	-10%	0%	0%	-7%	-11%
COc1ccccc1N(CC(=O)N1CCOCC1)S(C)(=O)=O	0%	-3%	4%	-1%	-4%	.
Cc1ccc(NC(=O)CSc2nnc3ccc(-c4ccncc4)nn23)cc1	-15%	-7%	3%	5.8µM*	19%	.
O=C(Cn1cc(S(=O)(=O)Cc2ccccc2Cl)c2ccccc21)Nc1ccc(F)cc1F	.	2%	.	.	.	.
COc1ccccc1CNC(=O)c1cccc(NC(=O)c2ccccc2)c1	-9%	?	1%	?	2%	-3%
Cc1noc(C)c1COc1ccccc1C(=O)N1CCN(c2cccc(C(F)(F)F)c2)CC1	-2%	4%	-31%	0%	-12%	.
O/N=C/c1cn(-c2ccccc2)nc1-c1ccc2c(c1)OCCO2	9%	?	13%	?	10%	13%
O=C(NCc1nc2ccccc2[nH]1)c1cccc(Cl)c1	.	-3%	.	.	.	-7%
Nc1c(C(=O)N2CCOCC2)sc2nc3c(cc12)CCCC3	0.58µM*	0.48µM*	0.35µM*	?	0.11µM*	.
COc1ccc(NC(=O)c2coc(C)c2)cc1	?	24µM*	?	?	?	.
COc1ccc(C(=O)N/N=C/c2ccc(OC)c(COc3ccc(F)cc3)c2)cc1	-22%	-8%	-6%	15µM*	-2%	.
SMILES	ELG1 genotox	FLuc counter	NPC1 prom act	ELG1 repair inh	Rab9 prom act	SMN2 splice up
CC(C)(C)C(=O)Nc1cc(NC(=O)C(C)(C)C)cc(C(=O)NNC(=O)c2ccncc2)c1	0%	0%	-3%	0%	5%	.
Cc1cc(C)cc(NC(=O)c2ccc3c(c2)CCN3S(C)(=O)=O)c1	0%	?	0%	-3%	-5%	.
C[C@H]1CN([C@@H](C)CO)C(=O)c2cc(NC(=O)C3CCCCC3)ccc2O[C@H]1CN(C)C(=O)Nc1ccc2c(c1)OCO2	1%	.	.	1.3µM*	.	.
CN(CCCN1CCOCC1)C(=O)c1ccc2nc(Cc3cccc(Cl)c3)oc2c1	-2%	-3%	1%	15µM*	1%	.
Cc1ccc(S(=O)(=O)NCc2nc(-c3cccc(C)c3)no2)cc1	.	-20%	.	.	.	-2%
COC(=O)c1ccc(C(=O)OC)c(NC2=NS(=O)(=O)c3ccccc32)c1	1%	4%	-1%	3%	1%	-6%
CN(C)/C=N/c1c(C#N)cnn1-c1ncnc2sc(-c3ccccc3)cc12	-20%	-1%	12%	18µM*	-3%	.
CCN(CC(O)CON=C1c2ccccc2-c2ccccc21)S(=O)(=O)c1ccc(C)cc1 (centres undefined)	-6%	0%	-2%	-29%	2%	-17%
Cc1cc(C)c2nc(C)cc(N/N=C/c3ccc(O)cc3)c2c1	?	13µM*	-20%	-14%	-5%	.
Cc1cc2nn(-c3cccc4ccccc34)nc2cc1N	13µM*	4.8µM*	?	?	2.8µM*	13µM*
Cc1ccc2nc(NC(=O)c3ccc(NS(=O)(=O)c4cccs4)cc3)sc2c1	9%	12µM*	15%	-2%	16%	-8%
COC(=O)c1ccc2c(=O)n(CCCCCC(=O)N3CCN(c4cc(Cl)ccc4C)CC3)c(=O)[nH]c2c1	.	-11%	.	.	.	.
